# Measurements published in the supplement of paper PMC13380429.
# Counter-ions that a name gives are not always drawn. A number with no mark means an inactive call.
# System: Vero E6 infected with SARS-CoV-2
# Test: inhibition of SARS-CoV-2 cytopathic effect; higher = more antiviral protection, active = above 15
# Settings: 8.33 nM; 48 h
row,SMILES,inhibition of SARS-CoV-2 cytopathic effect
1,C=CC(=O)Nc1cccc(Nc2nc(Nc3ccc(N4CCN(C(C)=O)CC4)cc3OC)ncc2C(F)(F)F)c1 [rociletinib],-1.67%
2,COc1ccc(CCN(C)CCc2ccc(OC)c(OC)c2)cc1OC,3.91%
3,Nc1ncnc2c1ncn2[C@H]1CC[C@@H](CO)O1 [dideoxyadenosine],2.41%
4,C[C@H](Oc1cc(-c2cnn(C3CCNCC3)c2)cnc1N)c1c(Cl)ccc(F)c1Cl [crizotinib-(S)],-0.2%
5,C[C@]12CCC(=O)C=C1CC[C@@H]1[C@@H]2C(=O)C[C@]2(C)C(=O)CC[C@@H]12 [adrenosterone],-2.37%
6,CC(=O)OCC(=O)[C@@]1(O)[C@@H](C)C[C@H]2[C@@H]3CCC4=CC(=O)C=C[C@]4(C)[C@@]3(F)[C@@H](O)C[C@@]21C [betamethasone-acetate],0.805%
7,C/C=C/C[C@@H](C)C(=O)[C@H]1C(=O)N[C@@H](C(C)C)C(=O)N(C)CC(=O)N(C)[C@@H](CC(C)C)C(=O)N[C@@H](C(C)C)C(=O)N(C)[C@@H](CC(C)C)C(=O)N[C@@H](C)C(=O)N[C@H](C)C(=O)N(C)[C@@H](CC(C)C)C(=O)N(C)[C@@H](CC(C)C)C(=O)N(C)[C@@H](C(C)C)C(=O)N1C [valspodar],-0.88%
8,Nc1ncnc2c1c(COc1cccc(Cl)c1)nn2C1CCOCC1,-0.68%
9,N#Cc1ccc(-c2ccc(S(=O)(=O)Nc3cccc(N)n3)cc2)cc1,3.14%
10,CN(C)c1cc(CNCC(C)(C)C)c(O)c2c1C[C@H]1C[C@H]3[C@H](N(C)C)C(O)=C(C(N)=O)C(=O)[C@@]3(O)C(O)=C1C2=O [omadacycline],0.51%
11,O=C(O)c1ccccc1O [salicylic-acid],-5.54%
12,O=C(Oc1cc(S(=O)(=O)c2ccccc2)ccc1[N+](=O)[O-])c1ccc(Cl)cc1,0.6%
13,NCCc1c[nH]c2ccc(C(N)=O)cc12 [5-carboxamidotryptamine],0.54%
14,CC1CCC(NC(=O)N(CCCl)N=O)CC1 (configuration not stated) [semustine],1.15%
15,CN(C)C(=O)COC(=O)Cc1ccc(OC(=O)c2ccc(NC(=N)N)cc2)cc1 [Camostat mesylate],-0.39%
16,CCCCCCCCCCC(O)C1C=CC2C(=O)N(c3ccccc3)C(=O)C2N1Nc1ccc([N+](=O)[O-])cc1 (configuration not stated),0.89%
17,COc1ccc(N(C)c2nc(C)nc3ccccc23)cc1 [verubulin],2.34%
18,CC=CC1=C(C(=O)O)N2C(=O)[C@@H](NC(=O)[C@H](N)c3ccc(O)cc3)[C@H]2SC1 (mixture of isomers) [cefprozil],0.76%
19,CCOc1ccc(Nc2nc(-c3c(C)nc4ccccn34)cs2)cc1,-0.39%
20,O=C(O)CC/C=C\C[C@@H]1CO[C@H](c2ccccc2Cl)O[C@@H]1c1ccccc1O (racemic),1%
21,N#Cc1ccc2[nH]c(O)c(-c3ccc(CN4CCOCC4)cn3)c2c1,-0.13%
22,Cc1ncc(NC(=O)c2ccc(CN3CCN(C)CC3)c(C(F)(F)F)c2)cc1Nc1nccc(-c2cccnc2)n1 [flumatinib],-0.34%
23,CC(C)NCCN(C(C)C)S(=O)(=O)c1ccc(Cl)cc1Cl,-1.25%
24,O=C(NC1(c2ccccc2)CC1)c1c(CN2CCC(N3CCCCC3)CC2)c(-c2cccc(C(F)(F)F)c2)nc2cc(Br)ccc12,3.71%
25,NC(=O)c1noc([C@H](CCCC2CCCCC2)CC(=O)NO)n1,-2.89%
26,COc1cc(OC)c(OC)cc1C=O [asaraldehyde],-1.92%
27,O=C1NC(=O)C(=Cc2ccc(-c3ccc(F)cc3)o2)S1 (stereo in doubt),0.24%
28,COc1ccc(Nc2ccn(-c3ccccc3)n2)cc1,1.12%

# Same assay, conditions: 100 nM; 48 h
row,SMILES,inhibition of SARS-CoV-2 cytopathic effect
1,O=C(NO)c1ccc(O)c(O)c1 [didox],1.83%
2,Cc1ccc2c(c1)=C(c1ccccc1)C(C1=NN(C(=O)CCC(=O)O)C(c3ccc(Br)cc3)C1)C(=O)N=2 (configuration not stated),2.84%
3,CC(C)[C@@H]1CC[C@@H](C)C[C@H]1O [levomenthol],1.02%
4,COc1ccc(C(=O)c2ccccc2O)c(O)c1 [dioxybenzone],-1.57%
5,c1ccc2c(c1)OC[C@H](CNCCCOc1ccc3c(c1)OCO3)O2 [osemozotan],3.35%
6,CC(C)C[C@H](NC(=O)[C@@H](Cc1c[nH]c2ccccc12)NC(=O)[C@H](Cc1ccc(O)cc1)NC(=O)[C@H](CO)NC(=O)[C@H](Cc1c[nH]c2ccccc12)NC(=O)[C@H](Cc1c[nH]cn1)NC(=O)[C@@H]1CCC(=O)N1)C(=O)N[C@@H](CCCNC(=N)N)C(=O)N1CCC[C@H]1C(=O)NCC(N)=O [triptorelin],1.66%
7,Cc1cc(N2CCCCC2)nc2ccccc12,-0.88%
8,Oc1cc(O)cc(O)c1 [phloroglucin],2.28%
9,CC(=O)NS(=O)(=O)c1ccc(NC(=O)c2ccccc2C(=O)O)cc1 [phthalylsulfacetamide],-0.27%
10,C[C@]1(COc2ccc(N3CCC(Oc4ccc(OC(F)(F)F)cc4)CC3)cc2)Cn2cc([N+](=O)[O-])nc2O1 [delamanid],-1.12%
11,Cc1ccc(/C=N/NC(=O)c2ccccc2Oc2ccccc2)o1,-0.55%
12,C=CC(=O)Nc1cccc(Nc2nc(Nc3ccc(N4CCN(C(C)=O)CC4)cc3OC)ncc2C(F)(F)F)c1 [rociletinib],-0.14%
13,COc1ccc(CCN(C)CCc2ccc(OC)c(OC)c2)cc1OC,0.58%
14,Nc1ncnc2c1ncn2[C@H]1CC[C@@H](CO)O1 [dideoxyadenosine],2.1%
15,C[C@H](Oc1cc(-c2cnn(C3CCNCC3)c2)cnc1N)c1c(Cl)ccc(F)c1Cl [crizotinib-(S)],-0.33%
16,C[C@]12CCC(=O)C=C1CC[C@@H]1[C@@H]2C(=O)C[C@]2(C)C(=O)CC[C@@H]12 [adrenosterone],0.08%
17,CC(=O)OCC(=O)[C@@]1(O)[C@@H](C)C[C@H]2[C@@H]3CCC4=CC(=O)C=C[C@]4(C)[C@@]3(F)[C@@H](O)C[C@@]21C [betamethasone-acetate],0.555%
18,C/C=C/C[C@@H](C)C(=O)[C@H]1C(=O)N[C@@H](C(C)C)C(=O)N(C)CC(=O)N(C)[C@@H](CC(C)C)C(=O)N[C@@H](C(C)C)C(=O)N(C)[C@@H](CC(C)C)C(=O)N[C@@H](C)C(=O)N[C@H](C)C(=O)N(C)[C@@H](CC(C)C)C(=O)N(C)[C@@H](CC(C)C)C(=O)N(C)[C@@H](C(C)C)C(=O)N1C [valspodar],-1.83%
19,Nc1ncnc2c1c(COc1cccc(Cl)c1)nn2C1CCOCC1,-0.3%
20,N#Cc1ccc(-c2ccc(S(=O)(=O)Nc3cccc(N)n3)cc2)cc1,-0.56%

row,SMILES,inhibition of SARS-CoV-2 cytopathic effect
1,CN(C)c1cc(CNCC(C)(C)C)c(O)c2c1C[C@H]1C[C@H]3[C@H](N(C)C)C(O)=C(C(N)=O)C(=O)[C@@]3(O)C(O)=C1C2=O [omadacycline],1.58%
2,O=C(O)c1ccccc1O [salicylic-acid],-2.37%
3,O=C(Oc1cc(S(=O)(=O)c2ccccc2)ccc1[N+](=O)[O-])c1ccc(Cl)cc1,-2.99%
4,NCCc1c[nH]c2ccc(C(N)=O)cc12 [5-carboxamidotryptamine],3.52%
5,CC1CCC(NC(=O)N(CCCl)N=O)CC1 (configuration not stated) [semustine],-3.63%
6,CN(C)C(=O)COC(=O)Cc1ccc(OC(=O)c2ccc(NC(=N)N)cc2)cc1 [Camostat mesylate],-0.94%
7,CCCCCCCCCCC(O)C1C=CC2C(=O)N(c3ccccc3)C(=O)C2N1Nc1ccc([N+](=O)[O-])cc1 (configuration not stated),1.56%
8,COc1ccc(N(C)c2nc(C)nc3ccccc23)cc1 [verubulin],-2.32%
9,CC=CC1=C(C(=O)O)N2C(=O)[C@@H](NC(=O)[C@H](N)c3ccc(O)cc3)[C@H]2SC1 (mixture of isomers) [cefprozil],2.16%
10,CCOc1ccc(Nc2nc(-c3c(C)nc4ccccn34)cs2)cc1,-1.68%
11,O=C(O)CC/C=C\C[C@@H]1CO[C@H](c2ccccc2Cl)O[C@@H]1c1ccccc1O (racemic),-2.37%
12,N#Cc1ccc2[nH]c(O)c(-c3ccc(CN4CCOCC4)cn3)c2c1,-0.01%
13,Cc1ncc(NC(=O)c2ccc(CN3CCN(C)CC3)c(C(F)(F)F)c2)cc1Nc1nccc(-c2cccnc2)n1 [flumatinib],1.46%
14,CC(C)NCCN(C(C)C)S(=O)(=O)c1ccc(Cl)cc1Cl,0.74%
15,O=C(NC1(c2ccccc2)CC1)c1c(CN2CCC(N3CCCCC3)CC2)c(-c2cccc(C(F)(F)F)c2)nc2cc(Br)ccc12,1.73%
16,NC(=O)c1noc([C@H](CCCC2CCCCC2)CC(=O)NO)n1,0.07%
17,COc1cc(OC)c(OC)cc1C=O [asaraldehyde],-1.24%
18,O=C1NC(=O)C(=Cc2ccc(-c3ccc(F)cc3)o2)S1 (stereo in doubt),-0.68%
19,COc1ccc(Nc2ccn(-c3ccccc3)n2)cc1,3.85%
